Pf Dd2 growth – inhibitors of Plasmodium falciparum Dd2 growth; P. falciparum Dd2 growth, SYBR Green, 72 h; Potency, µM (titrated, usually from 28.9 µM), inactives show top-dose activity, negative = inhibition, usual class: inhibitors; hit rate 4.3% among 120,000; active = well fitted inhibition curve with a large enough effect;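 also: plate controls were DMSO vehicle for no effect and reference drug for full effect; nearly all actives have a fitted effect of over 65% in size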
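Infected erythrocytes (Dd2, 0.3% parasitemia, 2.5% hematocrit final) are added to compound in RPMI-1640/Albumax II medium, grown 72 h at 37C in low oxygen, then lysed with saponin/Triton-X containing SYBR Green and read by fluorescence.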
Active calls of the source: *; i = inactive; [ ] = dose if it differs, or a comment. The entries come from a sample that favours hits as a whole. Potency is read from the fitted curve at half-maximal effect.

SMILES	Pf Dd2 growth
c1cncc(CN2CC[C@H](c3nnc(Cc4c[nH]c5ccccc45)o3)C2)c1	11.2µM*
O=C1CCN(C(=O)C2CCN(C(=O)Cc3cccc(F)c3)CC2)CCCCCCN1	-12.9%
Cc1ccc(NC(=O)[C@H]2CN(Cc3ccccc3)C[C@H]2C(=O)O)cc1	-14.8%
Cc1cc(-c2ccnc(-c3nnc(C)n3CCc3ccccc3)c2)ccn1	i
Cc1nn(C)c(C)c1CCC(=O)N1CCCC(N(C)C)CC1 (configuration not stated)	15.1%
Cc1ccc(CNC(=O)N2CCCCCNC(=O)[C@@H]3CCCC[C@@H]32)cc1	-17.1%
CCc1nncn1C1CCN(S(=O)(=O)c2cc(Cl)ccc2OC)CC1	i
CN(C)c1cccc(C(=O)NC2CCCN(c3cc(-c4ccccc4)[nH]n3)C2)c1 (configuration not stated)	-0.5%
Cc1ccc(C(=O)N[C@@H]2CN(Cc3ccncc3)C[C@H]2CN(C)C)c(C)c1	-7.8%
CC(C)c1noc(-c2cn(C3CCCN(C(=O)c4ccc(F)cc4Cl)C3)nn2)n1 (configuration not stated)	i
Cc1ccsc1C(=O)NCC1Cn2cccc2CN1C (configuration not stated)	-9.3%
NCc1cccc(-c2ccc3c(c2)C(=O)N2CC[C@H](NC(=O)c4cccc(F)c4)[C@H]2C(=O)N3)c1	i
Cc1nn(-c2ccc(C(C)(C)C)cc2)c(C)c1[C@@H]1C=C[C@@H](NC(=O)COCC(=O)O)C1	1.7%[44.1 µM]
COc1ccccc1NC(=O)N1CCc2cc(OC)c(OC)cc2C1CNC(=O)c1ccco1 (configuration not stated)	7.08µM*
COCCN1C(=O)c2ccccc2C(C(=O)NCc2ccccc2)C12CCCC2 (configuration not stated)	-14.5%
COCC1CN(C2CCC2)CC12CCN(C(=O)c1cccc(C#N)c1)CC2 (configuration not stated)	-23.2%
CCN(c1ccccc1)S(=O)(=O)c1cc(Br)cc2c1N(C(=O)C1CC1)CC2	1.12µM*
Cc1nnc(-c2cc(-c3ccnn3C)ccn2)n1-c1ccccc1	-2.3%[44.1 µM]
O=C1NC(C(=O)NCc2cccc(F)c2)Cn2cccc21 (configuration not stated)	-14.5%
COc1cccc(CC(=O)N2[C@@H]3CC[C@H]2CC(NC(=O)c2ccc(F)cc2)C3)c1 (some centres not stated)	i
CN1CC(=O)N(c2ccc(Cl)cc2)Cc2c(NCc3ccc(F)cc3)ncnc21	7.94µM*
Clc1cccc(-c2ccc(CNc3ncncn3)o2)c1	-14.4%
Cc1c(C(=O)Nc2ccccc2Cl)oc2ccc(S(=O)(=O)N3CCCCCC3)cc12	21.2%
COc1ccc(CCNC(=O)C2CC(=O)N(c3n[nH]c4cccc(F)c34)C2)cc1OC (configuration not stated)	-0.9%
CCOCCCN(Cc1ccco1)C(=O)c1cc2c(=O)[nH]c3ccc(C)cc3c2s1	10µM*
SMILES	Pf Dd2 growth
Cc1cc(SCC(=O)Nc2ccc(Cl)cc2)nc2ccccc12	i
CCc1ccc(NC(=O)CSC2=Nc3ccccc3C3=NC(CC(=O)NC4CCCCC4)C(=O)N23)cc1 (configuration not stated)	i
CO[C@H]1C(=O)N(C(C)C)[C@H]1C1CCN(C(=O)CCc2nc3ccccc3s2)CC1	-19.2%
O=C1[C@@H]2C[C@@H](CN2C(=O)C2CC2)Oc2ccccc2N1Cc1ccc(OC(F)(F)F)cc1	i
CCCn1cnnc1CNC1CCC2(CCNCC2)CC1	-12.6%
Cc1cccc(C)c1CN1CCCC12Cc1ccccc1CNC2=O (configuration not stated)	2.51µM*
CC(=O)NCC(=O)N1CCC2(CN[S+](=O)([O-])c3cnccc3O2)C1 (configuration not stated)	8.2%
Cc1ccc2nc(CO[C@H]3CN(Cc4cn(C)c5ccccc45)C[C@H]3F)[nH]c2c1	-13.9%[44.1 µM]
COc1ccc(N(C)C(=O)c2cc3c(s2)-c2ccccc2OC3)cc1	-4.4%
COc1ccc(OC2CN(Cc3ccccc3)C2)cc1	20.9%[44.1 µM]
Cc1cnc(C(=O)N2CC(N(C)Cc3cccnc3)C2)cn1	1.4%
CCc1ccc2oc(-c3cc(NC(=O)c4cccs4)ccc3Cl)nc2c1	-16.2%
CCn1cc(S(=O)(=O)NCCc2ncc(C)n2Cc2ccc(F)cc2)cn1	6.31µM*
COc1cccc(CN2CCC3(CCCO3)CCC2=O)c1 (configuration not stated)	-8.5%
CC(C(=O)NC1CCN(c2cnn(CC3CC3)c(=O)c2)CC1)c1ccccc1 (configuration not stated)	-19.9%
Cn1nc(-c2ccccc2F)c2cc(C(=O)NCc3ccc(Cl)cc3)sc21	i
Cc1noc(C)c1CC(=O)NC1CCCc2c1[nH]c1c(Cl)cccc21 (configuration not stated)	7.94µM*
CC(=O)N1Cc2ccccc2CC2(CCN(C)CC2)C1	-20.8%[44.1 µM]
CCNC(=O)N(C1CC1)C1CCOC2(CCN(C(=O)Cc3cccc(C)c3)CC2)C1 (configuration not stated)	1.4%
O=C(/C=C/c1ccccc1)Nc1nc2n(n1)C(c1ccc(F)cc1)C=C(c1ccccc1)N2 (configuration not stated)	10µM*
COc1ccc(-c2noc([C@@H](C)NC(C)=O)c2C(=O)O)cc1	42.5%[44.1 µM]
CNC(=O)[C@@H]1C[C@H](Oc2cccnc2)CN1C(=O)C1CCCC1	2.1%
O=C(c1ccc(Cl)cc1)N1CCn2c(nn(-c3ccc(F)cc3F)c2=O)C1	4.5%
Cc1cc(C(=O)N2C[C@@H](CN3CCOCC3)[C@@H](CO)C2)cs1	11.1%
CCNC(=O)N1C[C@@H]2OCC(=O)N(C(C)C)[C@@H]2C1	5.9%[44.1 µM]
SMILES	Pf Dd2 growth
COc1ccc(CN2CCNC(=O)C2CC(=O)NCc2ccco2)c(F)c1 (configuration not stated)	6.0%
Cc1cc(OCCN(C)C)c(C)c2c1CC[C@@H]([C@H](C)C(=O)NCc1ccccc1)C2	-23.9%[44.1 µM]
CC(=O)C1=C(c2ccc(Br)cc2)N(C(C)=O)n2c(nnc2C2CCCCC2)S1	1.41µM*
O=C(NCc1ccccc1)[C@@H]1COCC(=O)N1Cc1ccc(F)cc1	-8.0%
COc1ccc(CN[C@H]2C[C@@H](Cc3cc(CN4CCOCC4)on3)C2(C)C)cc1	-29.0%[44.1 µM]
CCOC(=O)c1cc(-c2ccc(C)cc2)n(CCC(=O)Nc2ccc(C(C)C)cc2)c1C	8.91µM*
O=C(Nc1ccc2[nH]ccc2c1)c1cnc2c(c1)N([S+](=O)([O-])c1cccnc1)CCC2	i
CCn1nc(C)cc1C(=O)NCc1cccnc1Oc1ccccc1C	-14.1%
C=CCn1c(-c2ccc(F)cc2)cn2cc(C(=O)N[C@@H](C)CO)nc2c1=O	-16.8%
COc1ccc(CCNC(=O)c2ccc3c(c2)ncn3-c2ccc(C(C)C)cc2)cc1OC	11.2µM*
COCc1cc(C[C@@H]2CC[C@H](O)[C@@H](CN(C(=O)Nc3ccc(OC)cc3)C(=O)Nc3ccc(OC)cc3)O2)no1	-21.4%
